Screening results deposited in PubChem BioAssay by National Center for Advancing Translational Sciences (NCATS).
GALC G270D up: raises human GALC G270D mutant activity in cells. 145M-Twi-hGALC-G270D cells (Twitcher mouse brain line with human GALC G270D), HMU-beta-Gal fluorescence, 48 h. Potency, µM (doses to about 57.5 µM), usual class: activators. actives 0.1% (n = 45,000); further: potency means the concentration at half of the fitted maximal effect; 0% is about no effect; nearly all actives have a fitted effect of over 65% in size
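Fluorescence readout: HMU-β-gal cleavage by mutant GALC (0.1 mM final, citrate/phosphate pH 5.2 with 1 mg/mL taurocholate), stopped with carbonate/bicarbonate plus Triton X-100. Cells: murine Twitcher 145M-Twi expressing human G270D GALC; qHTS for activators.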
B2AR arrestin ag: beta-arrestin recruitment by human beta2-adrenergic receptor ligands. P07550. HTLA Tango cells, beta-arrestin recruitment, luciferase luminescence, 18 h. Potency, µM (highest dose often 46.1 µM), actives largely listed as activators. 44,000 tested, under 10 active;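 further: potency means the concentration at half of the fitted maximal effect; 0% = DMSO and full agonism = EC100 isoproterenol or metaproterenol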
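Tango cells (recombinant beta2-AR, beta-arrestin, tTA-driven luciferase), 1500/well in DMEM 1% FBS, treated 18 h at 37 °C with compounds up to 46 µM; luciferin mix added, luminescence read after 15 min; %activity curves fitted and curve-classed.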
GPR32 ag: activates human resolvin D1 receptor GPR32; activation, % at 76.9 µM; CHO-K1 GPR32 beta-arrestin PathHunter luminescence, 90 min; zero percent set by DMSO-only wells; actives 2.5% (n = 48,000); AID 1346428; O75388;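 active means activation of at least 60% and not above a set upper limit, about 1 call in 100 departs from these limits; inconclusive means activation of 40% to 60%, or above that upper limit; inactive means activation under 40%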; further: 0% is about no effect
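Using DMSO wells as EC0, agonist-induced signal was taken as chemiluminescence from beta-Gal reconstituted upon beta-arrestin recruitment to GPR32 in CHO-K1 cells after 90 min compound treatment.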
NTMT1 inhibitor: inhibitors of human N-terminal methyltransferase NTMT1; Q9BV86; NTMT1 MTase-Glo SAH luminescence, purified enzyme; actives 2.5% (n = 59,000); Potency, µM (doses to about 114 µM), without a hit: top-dose activity change, negative = inhibition, most hits filed as inhibitors; AID 1645870;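 further: potency means the concentration at half of the fitted maximal effect; plate controls were DMSO vehicle for no effect and no enzyme for full effect; nearly all actives have a fitted effect of over 65% in size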
Target sequence (Q9BV86 whole entry, looked up): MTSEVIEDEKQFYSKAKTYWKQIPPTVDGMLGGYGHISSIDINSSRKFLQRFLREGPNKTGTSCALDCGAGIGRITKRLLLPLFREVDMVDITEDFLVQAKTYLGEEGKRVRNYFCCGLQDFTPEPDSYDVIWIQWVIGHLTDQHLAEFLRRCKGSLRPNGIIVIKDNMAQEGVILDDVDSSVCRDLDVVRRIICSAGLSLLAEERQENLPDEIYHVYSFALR
GALK inh: inhibitors of human galactokinase (GALK). P51570. recombinant GALK, Kinase-Glo ATP luminescence, 1 h. Potency, µM (highest dose often 57.5 µM), without a hit: at the top dose activity, negative = inhibition, usual class: inhibitors. 44,000 tested, under 10 active;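 further: plate controls were full GALK reaction for no effect and reaction lacking GALK for full effect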
Target sequence (P51570 whole entry, looked up): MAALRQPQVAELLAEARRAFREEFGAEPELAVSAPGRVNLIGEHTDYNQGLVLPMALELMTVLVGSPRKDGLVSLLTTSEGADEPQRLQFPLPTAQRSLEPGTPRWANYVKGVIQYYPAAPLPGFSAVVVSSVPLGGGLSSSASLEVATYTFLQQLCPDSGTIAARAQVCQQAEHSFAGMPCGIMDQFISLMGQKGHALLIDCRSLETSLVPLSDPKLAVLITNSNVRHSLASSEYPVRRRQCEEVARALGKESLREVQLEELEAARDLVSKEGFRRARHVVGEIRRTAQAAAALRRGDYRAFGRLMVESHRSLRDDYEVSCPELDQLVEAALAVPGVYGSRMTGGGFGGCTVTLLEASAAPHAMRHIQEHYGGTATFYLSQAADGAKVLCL
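Reactions with and without enzyme served as controls. GALK at 5 nM phosphorylates 100 uM galactose using 35 uM ATP (HEPES pH 8.0, Mg2+) for 1 h at RT, with luminescence read 10 min after adding Kinase-Glo Plus.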
* = called active by the depositor; i = inactive; ? = inconclusive; . = not tested or not shown; ! = not active in a repeat; [ ] = remark or other dose. Rows were chosen to be rich in hits. Some 3.6% of all compounds tested hit in one or more screens of this group. Unless noted, the call rests on the fitted dose curve; in most records, active means well fitted curve in the direction sought with a large enough effect; inconclusive means small, poorly fitted or top-dose-only effect, or another doubt; inactive means no such curve, though single readings can be large; an effect the other way counts as inactive or inconclusive.

SMILES	GALC G270D up	B2AR arrestin ag	GPR32 ag	NTMT1 inhibitor	GALK inh
CC(=O)Nc1sc2c(c1-c1ccc(N[S+](C)(=O)[O-])cc1)CCNC2	.	.	.	-2%	.
CCOc1ccc(Nc2ncnc3c2nc2n3CCCCC2)cc1	i	i	85*	-27%	1%
O=c1[nH]nc(Sc2ncc([N+](=O)[O-])s2)n1-c1ccc2c(c1)OCCO2	.	.	.	4.3µM*!	.
O=C(CN1CCN(Cc2ccc(F)cc2Cl)C1=O)NCCc1ccc(Cl)cc1	i	i	44	3%	3%
CS[C@H]1SC[C@@H]2C(=O)N(C)[C@H](C(C)C)C(=O)OC[C@H](NC(=O)c3cnc4ccccc4n3)C(=O)N[C@H](C)C(=O)N(C)[C@H]1C(=O)N(C)[C@H](C(C)C)C(=O)OC[C@H](NC(=O)c1cnc3ccccc3n1)C(=O)N[C@H](C)C(=O)N2C	.	.	.	-2%	.
CN(Cc1ccccc1)S(=O)(=O)c1nnc(NC(=O)c2cccc(Cl)c2)s1	i	i	68*	12%	0%
Cc1ccc(CNS(=O)(=O)c2ccc3c(c2)CCN3S(C)(=O)=O)cc1	i	i	14	50µM*	-2%
O=C1c2c(O)ccc(O)c2C(=O)c2c(NCCNCCO)ccc(NCCNCCO)c21	i	.	-34	28µM*!	.
Cc1c(Cl)cccc1NC(=O)c1cc(-c2cccs2)on1	i	i	91*	-8%	-1%
CCC(CC)C(=O)NCCc1nc2ccccc2n1CCOc1ccc(C)cc1	.	.	.	8%[57.5 µM]	.
O=C(Nc1nnc(S(=O)(=O)N2CCCc3ccccc32)s1)c1cccc(Cl)c1	i	i	74*	16%	3%
COc1cccc(C(=O)Nc2ccc([S+](=O)([O-])Nc3nccs3)cc2)c1O	.	.	.	12%	.
COC(=O)c1ccccc1NC(=O)CSc1nc(-c2ccccc2)cc(C(F)(F)F)n1	10µM*	i	-7	1%	2%
CC(C)(C)OC(=O)N1CCC(c2c(C(=O)NCc3ccccn3)cnn2-c2ccccc2Cl)CC1	i	i	-11	11%	0%
O=C(CCCn1c(=O)[nH]c2ccsc2c1=O)N1CCN(c2cccc(C(F)(F)F)c2)CC1	i	i	92*	-8%	6%
Cc1cccc(-c2[nH]c(C(C)(C)C)nc2-c2ccc3c(c2)OCO3)n1	.	.	.	24%	.
CCN1CCN(Cc2ccc(NC(=O)c3ccc(C)c(Oc4ccnc5[nH]ccc45)c3)cc2C(F)(F)F)CC1	.	.	.	-15%[29.8 µM]	.
COCCNc1nc(NCc2ccccc2OC)c2cnn(C)c2n1	i	i	2	-8%	-1%
CCOC(=O)c1cccc(NS(=O)(=O)c2ccc3[nH]c4c(c3c2)CCCC4)c1	i	i	82*	?	3%
COc1cc(OC)cc(C(=O)Nc2cccc(-c3cn4cccnc4n3)c2)c1	i	i	?	-1%	3%
COc1ccc(C(=O)Nc2ccc3oc(-c4cc(Cl)ccc4Cl)nc3c2)cc1Br	i	i	1	79µM*	0%
COc1ccc(CN2CCN(C(c3ccc(F)cc3)c3ccc(F)cc3)CC2)c(OC)c1OC	i	.	78*	-2%[57.5 µM]	.
CC(C)Oc1ccc(-c2cnc3c(-c4ccnc5ccccc45)cnn3c2)cc1	.	.	.	5%[57.5 µM]	.
Cc1cc(C)c(Nc2nn3c(=O)c4cc5c(cc4nc3s2)OCO5)c(C)c1	i	i	6	45µM*	-6%
CC(=O)c1cccc(NS(=O)(=O)c2ccc3[nH]c4c(c3c2)CCCCCC4)c1	i	i	100*	-6%	-6%
SMILES	GALC G270D up	B2AR arrestin ag	GPR32 ag	NTMT1 inhibitor	GALK inh
CC1(C)OC(=O)CC(O)C2(C)C1CC(=O)C1(C)C2C(O)CC2(C)C(c3ccoc3)OC(=O)C3OC321 (stereo not given)	.	.	.	-11%[29.8 µM]	.
CCCCCOc1ccc(-c2cc(-c3ccc(C(=O)N[C@H]4C[C@@H](O)[C@@H](O)NC(=O)C5[C@@H](O)[C@@H](C)CN5C(=O)C([C@H](O)CC(N)=O)NC(=O)C([C@H](O)[C@@H](O)c5ccc(O)c(OS(=O)(=O)O)c5)NC(=O)C5C[C@@H](O)CN5C(=O)C([C@@H](C)O)NC4=O)cc3)no2)cc1 (stereo not given in full)	.	.	.	1%[29.8 µM]	.
CCCn1ccc2c(OCC(=O)Nc3ccc(OC)c(OC)c3)cccc2c1=O	i	i	86*	14%	-2%
O=C(O[C@H]1[C@@H]2C=CO[C@@H](O[C@@H]3O[C@H](CO)[C@@H](O)[C@H](O)[C@H]3O)[C@@H]2[C@@]2(CO)O[C@@H]12)c1ccccc1	.	.	.	20%[29.8 µM]	.
Nc1nc(OC(c2ccc(-c3cccc(F)c3)cc2)C(F)(F)F)cc(-c2ccc(C[C@H](N)C(=O)O)cc2)n1 (stereo not given in full)	.	.	.	12%	.
Cc1cccc(NC(=O)c2c(NC(=O)c3ccccc3)sc3c2CCC3)c1	i	i	9	2%	-19%
Cn1nc(-c2ccc(C(=O)Nc3ccc(F)cc3)cc2)c2ccccc2c1=O	i	i	105*	?	2%
O=C1NC(=Nc2ccccc2F)S/C1=C\c1ccc(C(=O)O)cc1	.	.	.	-19%[57.5 µM]	.
CCOc1ccc(CNCc2c(C(=O)O)n(Cc3ccc(C)cc3)c3cc(C)ccc23)cc1	i	i	64*	16%	?
CCn1c(=O)c(-c2ccc(Cl)cc2Cl)cc2cnc(Nc3ccc(N4CCNCC4)c(F)c3)nc21	.	.	.	50µM*!	.
Cc1cc(C)n2ncc(C(=O)Nc3ccc(C(F)(F)F)cc3)c2n1	.	.	.	-2%	.
NC(=O)NN=Cc1ccc([N+](=O)[O-])o1	.	.	.	-24%[57.5 µM]	.
COc1ccc(-c2nsc(NC(=O)c3ccccc3Br)n2)cc1	i	i	20	-3%	8%
CC(=O)Nc1cccc2c1c(Sc1ccc(Cl)cc1)c(C)n2CC(=O)O	.	.	.	-11%[57.5 µM]	.
O=c1[nH]sc2cc(Cl)ccc12	i	.	32	2.8µM*	.
CCOc1ccc(-n2c(SCC(=O)N3CCCCCC3)nc3c([nH]c4ccccc43)c2=O)cc1	i	i	-3	?	3%
Cc1cc(C)c(NC(=O)c2sc3nc(C)cc(C)c3c2N)c(C)c1	i	i	38	13%	?
CC(C)(C)NC(=O)[C@H]1CC[C@H]2[C@@H]3CC[C@H]4NC(=O)CC[C@]4(C)[C@H]3CC[C@]12C	.	.	.	-7%[57.5 µM]	.
CSc1ccc(CNC(=O)Cn2ccc3cc(S(=O)(=O)N4CCCC4)ccc32)cc1	i	i	20	-1%	-2%
COc1cc(N2CCN(C)CC2)ccc1Nc1nccc(-c2cn(C)c3cnccc23)n1	.	.	.	-19%	.
COC(=O)c1ccc(=O)c2nc3/c(=C/O)c(O)cc(=O)c3[nH]c12	.	.	.	35µM*	.
C[C@@H]1CC[C@]2(C)C3(C)CC[C@@]2(OC3=O)[C@@]12C[C@H](c1ccoc1)OC2=O	.	.	.	3%[29.8 µM]	.
N#Cc1ccc(C(=O)N2CCC3(CC2)N=C(N)c2c(F)ccc(F)c2N3)cn1	.	.	.	-7%[57.5 µM]	.
COc1ccc(CNC(=O)c2cc(-c3cccc(Cl)c3)on2)cc1	.	i	66*	.	-4%
